The text below walks through data of PubChem BioAssay (Tox21).

Molecules are shown by their SMILES. A number with no mark means an inactive call. Inconclusive results are not listed. Calls of active or inactive are those of the source. Unless noted, calls come from the whole dose curve.

Assay [1] in a line: Nuclear factor erythroid 2-related factor 2/antioxidant responsive element (Nrf2/ARE) small molecule agonists: qHTS cell viability counter screen in human keratinocytes (AID 1919968; active = well fitted curve in the direction sought with a large enough effect in the repeat runs; an effect the other way counts as inactive or inconclusive; note: nearly all actives have a fitted effect of over 55% in size; note: potency is the fitted concentration of half-maximal effect). Put shortly: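 KeratinoSens cells (HaCaT keratinocytes stably carrying an ARE-luciferase reporter) were seeded at 1,500 cells/well and rested 5 h at 37 C/5% CO2. They were then exposed to compounds in DMSO for 23 h. Viability was read by CellTiter-Fluor fluorescence after 1 h.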
A general note: Quantitative high-throughput screening tests each substance at several concentrations.

A short description of assay [2]: Nuclear factor erythroid 2-related factor 2/antioxidant responsive element (Nrf2/ARE) small molecule agonists: luciferase reporter gene qHTS assay in human keratinocytes (AID 1919969). Note: nearly all actives have a fitted effect of over 35% in size. Note: potency is the fitted concentration of half-maximal effect. A general note: Reporter assays use an easily measured gene product as a stand-in for the process of interest.
Assay [3] deals with Gonadotropin-releasing hormone receptor (Homo sapiens) (UniProt P30968). The assay is described as follows: Human gonadotropin-releasing hormone receptor (GnRHR) small molecule agonists, calcium flux assay in GnRHR-HEK293 cells (AID 1920063). Note: nearly all actives have a fitted effect of over 35% in size. Summed up: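 HEK293 cells stably expressing human GnRHR were plated 18 h at 37 °C, loaded with calcium dye 1 h at 37 °C, then given compound in agonist mode; fluorescence (Ex/Em 480/540) read kinetically for 3 min at 1 s intervals.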

For assay [4], the target named is KiSS-1 receptor (Homo sapiens) (UniProt Q969F8). The assay is described as follows: Human kisspeptin (KISS1R) small molecule agonists, calcium flux assay in KISS1R-HEK293 cells (AID 1920064; active = well fitted curve in the direction sought with a large enough effect in the repeat runs; an effect the other way counts as inactive or inconclusive). Summed up: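 HEK293 cells stably expressing human KISS1R were plated 18 h at 37 °C, loaded with calcium dye for 1 h at 37 °C, then given compound by pin tool. Fluorescence (Ex/Em 480/540) was read kinetically for 3 min.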
A general note: Calcium assays in cells follow changes in intracellular calcium, usually with a dye or a luminescent sensor.

The nature of assay [5]: G protein-coupled receptor (GPCR) small molecule agonists, calcium flux assay: HEK293 wild type cell line counter screen (AID 1920065). Summed up:
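Cells were plated and cultured 18 h at 37 C/5% CO2, then loaded with calcium dye for 1 h at 37 C. Compounds in DMSO were pin-transferred in agonist mode, and fluorescence (Ex/Em 480/540) was read kinetically for 3 min at 1 s intervals.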

Assay [6] in a line: p53 small molecule agonists, cell-based qHTS assay with human liver microsomes: qHTS cell viability counter screen (AID 1963579). Note: nearly all actives have a fitted effect of over 45% in size. Summed up: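 Metabolic activation used human liver microsomes and NADPH, both 0.5 mg/mL final, over 16 hours at 37 C on p53RE-bla cells (4,000/well). Cytotoxicity measured by CellTiter-Glo luminescence, 30 min at room temperature.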
Assay [7] in a line: p53 small molecule agonists, cell-based qHTS assay with rat liver microsomes: qHTS cell viability counter screen (AID 1963580). Note: nearly all actives have a fitted effect of over 45% in size. Put shortly:
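In HCT-116 cells carrying a p53 response element-bla reporter, compounds were metabolically activated in situ by rat liver microsomes with NADPH over 16 h. Cell ATP content then served as the cytotoxicity measure.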

The nature of assay [8]: p53 small molecule agonists, cell-based qHTS assay: qHTS cell viability counter screen (AID 1963581). Note: nearly all actives have a fitted effect of over 45% in size. Put shortly:
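p53RE-bla HCT-116 cells were exposed to compounds for 16 h at 37 C; after the beta-lactamase FRET read in the same wells, CellTiter-Glo was added and luminescence (intracellular ATP) read after 30 min at room temperature.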

The target in assay [9] is 5-hydroxytryptamine receptor 2A (Homo sapiens) (UniProt P28223). The experiment in a line: 5-hydroxytryptamine receptor 2A (HTR2A) small molecule antagonists, cell-based qHTS assay (AID 1963586). Note: nearly all actives have a fitted effect of over 45% in size. Put shortly: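 Antagonist-mode intracellular calcium assay: DOI (4 nM) added after 5 min compound pre-incubation at room temperature to dye-loaded HTR2A-CHO cells. Fluorescence followed for 3 min, sampled every second.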

For assay [10] the target is unchanged. The assay is described as follows: 5-hydroxytryptamine receptor 2A (HTR2A) small molecule agonists, cell-based qHTS assay (AID 1963587). Note: nearly all actives have a fitted effect of over 30% in size. Put shortly:
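HTR2A-CHO cells, plated 18 h at 37 C/5% CO2, dye-loaded 1 h at 37 C; compounds in DMSO added by pin tool (agonist mode). Intracellular calcium flux read as kinetic fluorescence on FDSS over 2 min at 1 s intervals.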

In assay [11] the target is Muscarinic acetylcholine receptor M1 (Homo sapiens) (UniProt P11229). The assay is described as follows: Cholinergic receptor muscarinic 1 (CHRM1) small molecule antagonists, cell-based qHTS assay (AID 1963588). Note: nearly all actives have a fitted effect of over 40% in size. Summed up:
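CHRM1-CHO calcium-flux assay, antagonist mode. Cells were seeded 18 h, dye-loaded 1 h at 37 C and given compound for 5 min at RT, then acetylcholine was added at 50nM. FDSS fluorescence was read 3 min; 15 concentrations, three runs.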

For assay [12] the target is unchanged. The experiment in a line: Cholinergic receptor muscarinic 1 (CHRM1) small molecule agonists, cell-based qHTS assay (AID 1963589). Note: nearly all actives have a fitted effect of over 35% in size. Put shortly:
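CHO cells stably expressing human CHRM1, seeded 18 h at 37 C/5% CO2, dye-loaded 1 h at 37 C, then given compound in agonist mode; intracellular calcium fluorescence read kinetically at 1 s intervals. Fifteen concentrations, three independent runs.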

The target of assay [13] is Beta-2 adrenergic receptor (Homo sapiens) (UniProt P07550). The experiment in a line: Adrenergic beta2 receptor (ADRB2) small molecule antagonists, cell-based qHTS assay (AID 1963592). Note: series mostly up to about 92 µM; nearly all actives have a fitted effect of over 50% in size. Summed up: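 Cells (CHO, stable ADRB2 overexpression) incubated 18-20hr at 37C; compounds added from DMSO; agonist mix (1nM isoproterenol, 100uM IBMX, 25uM Ro-20-1724) added; 0.5hr RT; d2-cAMP and anti-cAMP-cryptate added; 1hr RT; 665/615 nm read.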

The target of assay [14] is D(2) dopamine receptor (Homo sapiens) (UniProt P14416). The experiment in a line: Dopamine D2 receptor (DRD2) small molecule agonists, cell-based qHTS assay (AID 1963594). Note: nearly all actives have a fitted effect of over 35% in size. Put shortly:
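HEK293 cells stably expressing DRD2 were cultured 24 h at 37 C, then given Ro20-1724 (0.1 mM final) and compounds for 10 min at room temperature. NKH477 (200nM) was then added for 30 min. cAMP was read by HTRF.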

A short description of assay [15]: cAMP Responsive Elements (CRE) small molecule antagonists, cell-based qHTS assay (AID 1963591; active = well fitted inhibition curve with a large enough effect in the signal ratio in the repeat runs, not every such curve was filed as active; the % refers to the signal ratio). Summed up: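 CRE-bla HEK293T cells were plated 18 h at 37 °C/5% CO2, pinned with compound in DMSO, then stimulated with NKH477 at 0.25 uM final for 3 h. LiveBLAzer B/G FRET substrate was added and plates incubated 2 h at room temperature.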
For assay [16], the target named is D(2) dopamine receptor (Homo sapiens) (UniProt P14416). The experiment in a line: Dopamine D2 receptor (DRD2) small molecule antagonists, cell-based qHTS assay (AID 1963595; active = well fitted inhibition curve with a large enough effect in the signal ratio in the repeat runs, with a control signal flat; the % refers to the signal ratio). Summed up: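 In this cell-based antagonist screen, compounds act for 10 min at room temperature before a 30 min challenge with 12 nM quinpirole and 200 nM NKH477. cAMP is quantified by HTRF competition in DRD2-HEK293 cells containing 0.1 mM Ro20-1724.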

The nature of assay [17]: cAMP Responsive Elements (CRE) small molecule agonists, cell-based qHTS assay (AID 1963590). Put shortly:
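CRE-bla HEK 293T cells in DMEM with 10% dialyzed FBS, NEAA, pyruvate and 25 mM HEPES were plated 18 h at 37 C/5% CO2, then exposed to compounds in DMSO for 3 h before LiveBLAzer B/G FRET substrate addition.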

Assay [18] deals with Beta-2 adrenergic receptor (Homo sapiens) (UniProt P07550). The assay is described as follows: Adrenergic beta2 receptor (ADRB2) small molecule agonists, cell-based qHTS assay (AID 1963593).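 Note: CHO cells stably overexpressing human ADRB2.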 Put shortly: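 CHO cells stably over-expressing ADRB2 were plated overnight at 37C, then dosed with compounds plus a stimulation mix containing 100uM IBMX and 25uM Ro-20-1724 for 0.5hr at room temperature. cAMP was measured by HTRF competition, 1hr.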

Sequence of KiSS-1 receptor (Homo sapiens) (Q969F8 whole entry, looked up): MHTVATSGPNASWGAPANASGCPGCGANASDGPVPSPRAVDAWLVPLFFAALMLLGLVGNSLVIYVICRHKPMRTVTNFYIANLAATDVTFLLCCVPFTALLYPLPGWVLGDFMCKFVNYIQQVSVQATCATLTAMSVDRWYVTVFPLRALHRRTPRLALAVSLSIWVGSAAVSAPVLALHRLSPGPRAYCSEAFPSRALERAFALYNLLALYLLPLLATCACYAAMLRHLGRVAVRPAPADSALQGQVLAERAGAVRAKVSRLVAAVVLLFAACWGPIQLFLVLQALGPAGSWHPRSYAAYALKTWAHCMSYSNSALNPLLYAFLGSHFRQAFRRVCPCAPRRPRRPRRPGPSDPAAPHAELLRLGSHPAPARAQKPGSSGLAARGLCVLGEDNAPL
Sequence of Gonadotropin-releasing hormone receptor (Homo sapiens) (P30968 whole entry, looked up): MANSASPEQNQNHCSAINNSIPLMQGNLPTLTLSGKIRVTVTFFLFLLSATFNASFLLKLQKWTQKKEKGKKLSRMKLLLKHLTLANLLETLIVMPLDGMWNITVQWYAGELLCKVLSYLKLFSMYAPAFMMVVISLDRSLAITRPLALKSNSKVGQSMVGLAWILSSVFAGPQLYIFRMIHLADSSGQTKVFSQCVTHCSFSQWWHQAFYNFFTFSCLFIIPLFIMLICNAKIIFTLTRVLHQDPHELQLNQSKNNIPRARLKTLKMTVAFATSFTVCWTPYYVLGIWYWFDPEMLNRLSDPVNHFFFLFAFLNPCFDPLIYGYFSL
Sequence of 5-hydroxytryptamine receptor 2A (Homo sapiens) (P28223 whole entry, looked up): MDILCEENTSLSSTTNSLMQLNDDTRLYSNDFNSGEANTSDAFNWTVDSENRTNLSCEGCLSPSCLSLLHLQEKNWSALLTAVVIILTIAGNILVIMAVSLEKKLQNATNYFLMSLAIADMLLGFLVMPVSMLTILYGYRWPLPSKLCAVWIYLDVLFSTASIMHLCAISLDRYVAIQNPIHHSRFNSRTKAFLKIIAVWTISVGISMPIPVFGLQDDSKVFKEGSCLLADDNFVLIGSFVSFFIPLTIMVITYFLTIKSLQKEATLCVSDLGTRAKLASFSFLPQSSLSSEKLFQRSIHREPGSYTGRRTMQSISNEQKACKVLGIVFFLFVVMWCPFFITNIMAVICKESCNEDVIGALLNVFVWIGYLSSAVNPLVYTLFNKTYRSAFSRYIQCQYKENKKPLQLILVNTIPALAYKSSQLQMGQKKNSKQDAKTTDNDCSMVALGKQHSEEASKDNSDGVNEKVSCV
Sequence of Muscarinic acetylcholine receptor M1 (Homo sapiens) (P11229 whole entry, looked up): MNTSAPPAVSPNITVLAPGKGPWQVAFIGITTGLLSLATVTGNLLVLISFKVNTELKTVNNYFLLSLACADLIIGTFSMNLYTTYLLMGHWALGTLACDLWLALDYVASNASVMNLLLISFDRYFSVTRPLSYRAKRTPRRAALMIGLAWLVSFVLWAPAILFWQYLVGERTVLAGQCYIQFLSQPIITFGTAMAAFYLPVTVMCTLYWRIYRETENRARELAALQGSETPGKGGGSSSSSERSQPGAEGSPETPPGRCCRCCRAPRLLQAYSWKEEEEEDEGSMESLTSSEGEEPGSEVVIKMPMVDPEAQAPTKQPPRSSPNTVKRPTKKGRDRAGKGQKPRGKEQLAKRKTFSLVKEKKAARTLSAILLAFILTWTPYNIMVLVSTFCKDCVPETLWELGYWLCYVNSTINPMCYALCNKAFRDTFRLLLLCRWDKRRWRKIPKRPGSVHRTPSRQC
Sequence of D(2) dopamine receptor (Homo sapiens) (P14416 whole entry, looked up): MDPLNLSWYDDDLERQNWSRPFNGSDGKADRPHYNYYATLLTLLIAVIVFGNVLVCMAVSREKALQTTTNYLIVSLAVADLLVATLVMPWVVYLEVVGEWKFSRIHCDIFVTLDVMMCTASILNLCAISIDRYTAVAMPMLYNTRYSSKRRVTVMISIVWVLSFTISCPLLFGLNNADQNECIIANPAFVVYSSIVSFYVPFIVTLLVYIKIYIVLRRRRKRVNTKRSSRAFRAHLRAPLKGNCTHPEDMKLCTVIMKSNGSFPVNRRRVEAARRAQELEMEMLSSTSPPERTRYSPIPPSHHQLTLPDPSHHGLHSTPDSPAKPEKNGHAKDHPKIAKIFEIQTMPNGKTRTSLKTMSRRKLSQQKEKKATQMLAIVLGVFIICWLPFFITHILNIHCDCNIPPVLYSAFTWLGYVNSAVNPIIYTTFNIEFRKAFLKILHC
Sequence of Beta-2 adrenergic receptor (Homo sapiens) (P07550 whole entry, looked up): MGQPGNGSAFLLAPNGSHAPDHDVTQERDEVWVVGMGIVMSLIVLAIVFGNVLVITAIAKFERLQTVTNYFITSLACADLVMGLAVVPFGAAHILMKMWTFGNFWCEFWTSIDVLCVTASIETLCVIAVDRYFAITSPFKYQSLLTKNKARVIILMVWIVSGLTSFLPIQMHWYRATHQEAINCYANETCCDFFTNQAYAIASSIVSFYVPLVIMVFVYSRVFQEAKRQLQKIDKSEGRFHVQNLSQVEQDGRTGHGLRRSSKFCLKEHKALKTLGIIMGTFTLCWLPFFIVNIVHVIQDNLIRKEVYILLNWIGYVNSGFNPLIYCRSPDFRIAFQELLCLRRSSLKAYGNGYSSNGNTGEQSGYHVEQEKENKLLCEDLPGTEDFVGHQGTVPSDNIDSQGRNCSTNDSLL

For the compound `N#CSCSc1nc2ccccc2s1`, the Potency in assay [1] is 13.7 µM (active); in [2], 9.69 µM (active). For the same compound, the Potency result in assay [3], in assay [4], in [5], in assay [6], in [7] and in assay [8] was “inactive” each time. Further, the Potency entry in assay [9], in assay [10], in assay [11], in assay [12], in [13] and in [14] was “inactive” in each case.
Consider `CCCCCCCCS(=O)(=O)O`, for which the Potency entry in assay [1], in assay [2], in assay [3], in assay [4], in assay [5] and in assay [6] was “inactive” throughout. The Potency result in assay [7], in assay [8], in assay [9], in assay [10], in [11] and in assay [12] was “inactive” each time. The Potency entry in [15], in assay [13] and in assay [16] was “inactive” throughout.
For `Nc1cc(N)cc(C(=O)O)c1`, the Potency result in assay [1], in assay [2], in assay [3], in assay [4], in assay [5] and in assay [6] was “inactive” each time. Moreover, the Potency entry in assay [7], in assay [8], in assay [9], in [10], in assay [11] and in assay [12] was “inactive” in each case. Moreover, the Potency result in [15], in [13] and in [14] was “inactive” in each case.
With `COC1CCC=CO1` (stereo not drawn), the Potency entry in [1], in assay [2], in assay [3], in [4], in assay [5] and in assay [6] was “inactive” throughout. Moreover, the Potency result in [7], in assay [8], in [9], in assay [10], in assay [11] and in assay [17] was “inactive” throughout. Moreover, the Potency entry in [15], in [13] and in assay [16] was “inactive” throughout.
In the case of `O=C(O)C(c1ccc(Cl)cc1)c1ccc(Cl)cc1`, the Potency result in [1], in assay [2], in assay [3], in assay [4], in assay [5] and in assay [6] was “inactive” throughout. Besides, the Potency entry in [7], in assay [8], in assay [9], in assay [10], in [11] and in assay [12] was “inactive” throughout. The Potency result in assay [15], in assay [13], in assay [14] and in assay [16] was “inactive” throughout.
Take `Cc1nc2ccccc2c(=O)o1`: the Potency result in assay [1], in [2], in [3], in assay [4], in [5] and in assay [6] was “inactive” in each case. Moreover, the Potency result in assay [7], in assay [8], in assay [9], in assay [10], in assay [11] and in [17] was “inactive” in each case. Also, the Potency entry in assay [15], in [13], in [14] and in [16] was “inactive” in each case.
Take `CC(C)CCOCc1ccccc1`: the Potency entry in [1], in assay [2], in assay [3], in assay [4], in [5] and in assay [6] was “inactive” throughout. Also, the Potency result in assay [7], in assay [8], in assay [9], in [10], in assay [11] and in [12] was “inactive” each time. Moreover, the Potency entry in [15], in assay [13], in [18], in assay [14] and in assay [16] was “inactive” in each case.
Turning to `CCCCNCC`, the Potency result in assay [1], in assay [2], in assay [3], in [4], in assay [5] and in assay [6] was “inactive” in each case. For the same compound, the Potency result in [7], in [8], in assay [9], in assay [10], in assay [11] and in assay [17] was “inactive” in each case. Besides, the Potency result in assay [15], in assay [13] and in assay [16] was “inactive” each time.
Consider `CC1=CC(=O)CCC1`, for which the Potency entry in assay [1], in [2], in [3], in assay [4], in [5] and in assay [6] was “inactive” in each case. The Potency entry in [7], in assay [8], in [9], in assay [10], in [11] and in [12] was “inactive” each time. Moreover, the Potency result in assay [13], in [14] and in [16] was “inactive” throughout.
